Results as given in PubChem BioAssay.
Activity calls are given as the source filed them.

Key:
[1] = test system: PRMT1 (protein arginine N-methyltransferase 1); assay: PRMT1 binders on small-molecule microarrays, primary screen, biochemical, small-molecule microarray, 635 nm fluorescence (AID 1088); details: small-molecule microarray binding, higher = more signal;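 further: binding of Prmt1 protein to compounds spotted on small-molecule microarray slides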
[2] = yeast growth modulation, basal conditions, primary screen, YJM789 clinical isolate, OD600, 24 h (AID 1089);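 further: growth of clinical yeast isolate S. cerevisiae YJM 789 seeded 1000 cells per well; test concentration not given here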; details: S. cerevisiae YJM789 growth, higher = more signal, called active from +8 up or from −8 down
[3] = fission yeast growth modulation, primary screen, strain 972, OD600, 24 h, no modulator (AID 1090);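 further: basal condition with compound alone and no growth modifier present; test concentration not given here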; details: S. pombe 972 growth, higher = more signal, called active from +8 up or from −8 down
[4] = S. cerevisiae growth modulation with rapamycin, primary screen, strain BY4716, OD600, 96 h (AID 1091); details: higher = more signal, called active from +8 up or from −8 down; further: test concentration not given here
[5] = molecular target: Torsin-1A-interacting protein 2 (Homo sapiens) (UniProt Q8NFQ8); assay: LULL1 binders on small-molecule microarray, primary screen, cell lysate, human LULL1 lysate, 635/667 nm fluorescence (AID 1092); details: hLULL1 lysate binding, 635 nm fluorescence, higher = more signal;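 further: probe is lysate of COS7 cells overexpressing human LULL1; score merges per-feature 667 nm fluorescence with signal-to-noise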
Chain of Torsin-1A-interacting protein 2 (Homo sapiens) (Q8NFQ8 whole entry, looked up): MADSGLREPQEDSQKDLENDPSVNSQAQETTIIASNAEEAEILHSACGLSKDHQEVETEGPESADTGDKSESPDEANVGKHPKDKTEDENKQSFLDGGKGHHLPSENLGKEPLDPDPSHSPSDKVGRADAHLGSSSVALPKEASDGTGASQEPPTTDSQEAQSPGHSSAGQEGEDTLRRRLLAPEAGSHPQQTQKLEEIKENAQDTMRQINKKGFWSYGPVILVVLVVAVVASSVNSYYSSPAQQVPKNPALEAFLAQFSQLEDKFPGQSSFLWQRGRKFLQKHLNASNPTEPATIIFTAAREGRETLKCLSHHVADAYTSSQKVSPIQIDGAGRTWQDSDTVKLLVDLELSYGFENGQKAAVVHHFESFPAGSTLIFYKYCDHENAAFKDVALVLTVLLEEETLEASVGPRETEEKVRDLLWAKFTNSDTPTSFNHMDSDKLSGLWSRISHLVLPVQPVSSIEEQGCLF

[6] = E. coli growth modulation, two-sided OD650, primary screen, E. coli filamentation project, strain DRC41, 24 h (AID 1093); details: OD650, 24 h, higher = more signal, called active from +8 up or from −8 down;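 further: MC1000 strain lacking acrAB efflux and sulA so SOS filamentation is blocked; test concentration not given here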
[7] = small-molecule microarray binders of probe aLefty2, primary screen, biochemical, biotinylated probe, 635/667 nm fluorescence (AID 1094); details: higher = more signal;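 further: score merges spot fluorescence near 667 nm with spot signal-to-noise ratio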
[8] = test system: Noggin (protein binding on small-molecule microarray); assay: Noggin binders on small-molecule microarray, primary screen, biochemical, 635/667 nm fluorescence (AID 1095); details: 635 nm fluorescence, higher = more signal;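 further: score merges 667 nm feature fluorescence with signal to noise over triplicate slides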
[9] = molecular target: Neurogenic locus notch homolog protein 3 (Homo sapiens) (UniProt Q9UM47); assay: NOTCH3 binders on small-molecule microarray, primary screen, biochemical, 635/667 nm fluorescence (AID 1096); details: NOTCH3 binding, 635 nm fluorescence, higher = more signal
Chain of Neurogenic locus notch homolog protein 3 (Homo sapiens) (Q9UM47 whole entry, looked up): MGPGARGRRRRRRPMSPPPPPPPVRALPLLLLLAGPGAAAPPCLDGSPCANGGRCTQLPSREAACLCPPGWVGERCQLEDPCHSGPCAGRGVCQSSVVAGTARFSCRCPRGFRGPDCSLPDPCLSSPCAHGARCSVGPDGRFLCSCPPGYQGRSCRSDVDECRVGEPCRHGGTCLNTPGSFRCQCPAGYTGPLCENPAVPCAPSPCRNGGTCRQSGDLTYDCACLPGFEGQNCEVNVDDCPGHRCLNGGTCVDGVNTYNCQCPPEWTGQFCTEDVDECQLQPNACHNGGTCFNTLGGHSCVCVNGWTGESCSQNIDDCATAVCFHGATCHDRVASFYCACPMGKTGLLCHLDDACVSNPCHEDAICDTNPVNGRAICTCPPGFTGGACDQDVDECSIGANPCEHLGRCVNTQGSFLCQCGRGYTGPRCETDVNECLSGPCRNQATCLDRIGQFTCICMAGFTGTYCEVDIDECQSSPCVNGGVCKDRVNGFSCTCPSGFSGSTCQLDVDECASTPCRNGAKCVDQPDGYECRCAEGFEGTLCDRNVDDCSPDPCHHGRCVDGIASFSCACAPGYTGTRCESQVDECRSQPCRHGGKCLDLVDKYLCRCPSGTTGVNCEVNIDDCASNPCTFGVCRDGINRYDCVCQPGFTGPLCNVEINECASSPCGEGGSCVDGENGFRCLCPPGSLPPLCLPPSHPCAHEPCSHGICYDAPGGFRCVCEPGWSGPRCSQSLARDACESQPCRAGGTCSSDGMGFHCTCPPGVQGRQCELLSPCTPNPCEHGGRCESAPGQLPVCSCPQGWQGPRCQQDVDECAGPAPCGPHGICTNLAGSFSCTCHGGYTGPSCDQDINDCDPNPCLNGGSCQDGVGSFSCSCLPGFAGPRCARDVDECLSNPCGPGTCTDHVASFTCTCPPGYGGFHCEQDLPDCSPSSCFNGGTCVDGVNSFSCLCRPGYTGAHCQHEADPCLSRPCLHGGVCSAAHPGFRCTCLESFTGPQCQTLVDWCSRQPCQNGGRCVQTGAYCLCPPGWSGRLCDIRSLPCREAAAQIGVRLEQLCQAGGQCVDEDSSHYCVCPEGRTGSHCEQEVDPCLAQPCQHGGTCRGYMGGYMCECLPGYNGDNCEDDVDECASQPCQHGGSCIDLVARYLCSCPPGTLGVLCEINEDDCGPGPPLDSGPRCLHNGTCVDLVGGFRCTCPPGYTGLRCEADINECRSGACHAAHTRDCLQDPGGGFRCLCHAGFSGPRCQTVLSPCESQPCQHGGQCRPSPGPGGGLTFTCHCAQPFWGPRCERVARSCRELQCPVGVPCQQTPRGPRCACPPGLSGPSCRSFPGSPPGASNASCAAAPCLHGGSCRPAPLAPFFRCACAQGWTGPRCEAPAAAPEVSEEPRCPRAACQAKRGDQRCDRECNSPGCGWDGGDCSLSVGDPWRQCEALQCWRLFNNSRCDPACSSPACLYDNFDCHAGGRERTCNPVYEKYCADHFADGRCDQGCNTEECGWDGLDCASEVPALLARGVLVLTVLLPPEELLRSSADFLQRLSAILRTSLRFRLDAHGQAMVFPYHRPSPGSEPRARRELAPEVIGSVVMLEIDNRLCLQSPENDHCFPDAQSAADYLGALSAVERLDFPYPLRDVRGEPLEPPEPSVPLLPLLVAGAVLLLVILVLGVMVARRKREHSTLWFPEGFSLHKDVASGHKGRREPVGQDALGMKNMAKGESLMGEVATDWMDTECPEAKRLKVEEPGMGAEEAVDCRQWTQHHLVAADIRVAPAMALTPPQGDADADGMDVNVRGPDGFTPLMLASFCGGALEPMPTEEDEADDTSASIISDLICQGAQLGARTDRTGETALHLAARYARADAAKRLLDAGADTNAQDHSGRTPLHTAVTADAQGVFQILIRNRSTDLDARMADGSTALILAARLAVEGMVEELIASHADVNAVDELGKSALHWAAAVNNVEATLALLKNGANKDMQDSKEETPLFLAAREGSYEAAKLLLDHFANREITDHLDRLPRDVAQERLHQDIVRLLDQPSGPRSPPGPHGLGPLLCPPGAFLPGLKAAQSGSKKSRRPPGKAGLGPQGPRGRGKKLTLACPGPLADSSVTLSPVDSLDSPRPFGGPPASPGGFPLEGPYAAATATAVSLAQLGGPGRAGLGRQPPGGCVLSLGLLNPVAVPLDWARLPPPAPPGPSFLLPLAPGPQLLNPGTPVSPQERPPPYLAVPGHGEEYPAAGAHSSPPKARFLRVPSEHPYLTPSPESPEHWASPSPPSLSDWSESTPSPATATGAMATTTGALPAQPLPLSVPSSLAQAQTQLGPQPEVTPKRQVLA

[10] = small-molecule microarray binders of probe aEGFR, primary screen, biochemical, biotinylated probe, 635/667 nm fluorescence (AID 1097); details: higher = more signal;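 further: probe is a biotinylated anti-EGFR antibody binding compounds printed on slides; score combines fluorescence near 667 nm and signal to noise of each spot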
[11] = test system: Plasmodium falciparum Sir2 (PF13_0152, Sir2A); assay: pfSir2 binders on small-molecule microarrays, primary screen, biochemical, small-molecule microarray, 635 nm fluorescence (AID 1098); details: small-molecule microarray binding, fluorescence 635 nm; higher = more signal;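 further: score merges spot fluorescence intensity with its signal-to-noise ratio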
[12] = small-molecule microarray binders of probe aDKK1, primary screen, biochemical, biotinylated probe, 635/667 nm fluorescence (AID 1099); details: higher = more signal;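 further: score merges 667nm spot fluorescence with signal to noise across triplicate slides; reference of the scale not given here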
[13] = small-molecule microarray binders of probe aCHRDL2, primary screen, biochemical, biotinylated probe, 635/667 nm fluorescence (AID 1100); details: higher = more signal
[14] = splicing luciferase reporter signal modulators, primary screen, spliceosome inhibition project, cell-based, HEK293, splice +/- reporter (AID 1101); details: luminescence, 24 h, higher = more signal, called active from +8 up or from −8 down;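 further: HEK293 cells carrying a splicing-competent luciferase reporter gene; test concentration not given here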
[15] = molecular target: Fibroblast growth factor 10 (Homo sapiens) (UniProt O15520); assay: FGF10 binders on small-molecule microarrays, primary screen, biochemical, small-molecule microarray, 635 nm fluorescence (AID 1102); details: FGF10 binding, fluorescence 635 nm, higher = more signal
Chain of Fibroblast growth factor 10 (Homo sapiens) (O15520 whole entry, looked up): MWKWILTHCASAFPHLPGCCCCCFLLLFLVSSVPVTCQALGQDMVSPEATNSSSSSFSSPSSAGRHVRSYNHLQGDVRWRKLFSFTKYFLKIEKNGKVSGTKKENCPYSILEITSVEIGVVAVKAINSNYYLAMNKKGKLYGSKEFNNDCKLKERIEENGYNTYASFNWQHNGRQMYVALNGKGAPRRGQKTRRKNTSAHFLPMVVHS

[16] = test system: glycogen synthase kinase-3 (GSK3A per assay name; protocol says GSK3B); assay: GSK3 binders on small-molecule microarrays, primary screen, biochemical, small-molecule microarray, 635 nm fluorescence, GSK3A (AID 1103); details: small-molecule microarray binding, fluorescence 635 nm; higher = more signal; further: the record names both GSK3A and GSK3B
[17] = molecular target: Epidermal growth factor receptor (Homo sapiens) (UniProt P00533); assay: EGFR binders on small-molecule microarrays, primary screen, biochemical, small-molecule microarray, 635 nm fluorescence (AID 1104); details: EGFR binding, higher = more signal;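 further: score merges 667 nm emission intensity with spot signal to noise over triplicate slides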
Chain of Epidermal growth factor receptor (Homo sapiens) (P00533 whole entry, looked up): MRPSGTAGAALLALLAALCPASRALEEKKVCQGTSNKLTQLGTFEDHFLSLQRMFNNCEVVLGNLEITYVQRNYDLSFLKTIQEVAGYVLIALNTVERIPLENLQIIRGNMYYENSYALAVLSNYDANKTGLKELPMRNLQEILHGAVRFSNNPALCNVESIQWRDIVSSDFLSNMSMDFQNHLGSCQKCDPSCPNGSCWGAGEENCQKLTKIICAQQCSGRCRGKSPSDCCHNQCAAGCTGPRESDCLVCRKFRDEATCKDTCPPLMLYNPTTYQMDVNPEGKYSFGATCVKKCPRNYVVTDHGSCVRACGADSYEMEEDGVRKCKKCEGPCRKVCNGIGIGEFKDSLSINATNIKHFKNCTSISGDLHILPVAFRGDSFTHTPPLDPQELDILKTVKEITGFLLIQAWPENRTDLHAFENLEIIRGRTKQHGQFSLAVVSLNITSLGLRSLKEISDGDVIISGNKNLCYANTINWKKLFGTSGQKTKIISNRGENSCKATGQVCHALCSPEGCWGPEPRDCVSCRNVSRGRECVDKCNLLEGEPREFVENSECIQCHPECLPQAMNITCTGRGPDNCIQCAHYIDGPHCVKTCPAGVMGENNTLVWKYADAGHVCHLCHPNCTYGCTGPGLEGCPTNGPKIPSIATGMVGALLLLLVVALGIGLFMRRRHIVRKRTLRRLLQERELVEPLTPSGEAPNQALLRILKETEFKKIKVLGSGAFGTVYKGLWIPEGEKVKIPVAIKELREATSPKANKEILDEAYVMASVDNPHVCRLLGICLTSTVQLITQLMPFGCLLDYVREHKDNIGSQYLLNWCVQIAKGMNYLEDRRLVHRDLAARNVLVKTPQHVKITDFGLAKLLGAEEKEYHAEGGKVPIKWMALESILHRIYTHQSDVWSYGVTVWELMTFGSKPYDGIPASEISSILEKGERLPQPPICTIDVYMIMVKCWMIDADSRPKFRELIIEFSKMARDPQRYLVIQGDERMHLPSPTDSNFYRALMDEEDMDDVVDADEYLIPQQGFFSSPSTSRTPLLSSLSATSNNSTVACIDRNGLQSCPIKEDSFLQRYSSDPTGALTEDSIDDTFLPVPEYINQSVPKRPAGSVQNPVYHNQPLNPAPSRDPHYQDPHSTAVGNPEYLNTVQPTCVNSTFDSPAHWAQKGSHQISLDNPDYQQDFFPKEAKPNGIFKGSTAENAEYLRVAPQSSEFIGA

[18] = molecular target: Follistatin-related protein 3 (Homo sapiens) (UniProt O95633); assay: FSTL3 binders on small-molecule microarrays, primary screen, biochemical, small-molecule microarray, 635 nm fluorescence (AID 1105); details: FSTL3 binding, higher = more signal;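 further: score merges emission near 667 nm and signal to noise per printed spot across three slides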
Chain of Follistatin-related protein 3 (Homo sapiens) (O95633 whole entry, looked up): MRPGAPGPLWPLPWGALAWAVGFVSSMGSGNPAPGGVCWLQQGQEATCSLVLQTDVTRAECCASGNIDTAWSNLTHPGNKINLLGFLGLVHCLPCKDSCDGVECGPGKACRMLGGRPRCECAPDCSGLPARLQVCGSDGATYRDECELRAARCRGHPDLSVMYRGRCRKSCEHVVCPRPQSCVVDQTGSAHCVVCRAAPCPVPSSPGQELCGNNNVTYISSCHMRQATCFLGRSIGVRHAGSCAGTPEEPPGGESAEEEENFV

[19] = molecular target: Dickkopf-related protein 1 (Homo sapiens) (UniProt O94907); assay: DKK1 binders on small-molecule microarrays, primary screen, biochemical, small-molecule microarray, 635 nm fluorescence scan (AID 1106); details: DKK1 binding, higher = more signal;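 further: score merges emission near 667 nm with signal to noise over three replicate slides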
Chain of Dickkopf-related protein 1 (Homo sapiens) (O94907 whole entry, looked up): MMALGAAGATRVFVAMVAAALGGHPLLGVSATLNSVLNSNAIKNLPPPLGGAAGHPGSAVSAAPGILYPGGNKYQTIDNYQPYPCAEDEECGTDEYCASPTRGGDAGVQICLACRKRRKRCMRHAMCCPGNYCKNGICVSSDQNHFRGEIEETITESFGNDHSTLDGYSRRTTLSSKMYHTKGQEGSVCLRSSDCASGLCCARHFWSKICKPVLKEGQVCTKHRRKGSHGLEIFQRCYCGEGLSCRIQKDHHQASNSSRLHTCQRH

[20] = test system: Inhibin beta A chain (activin A); assay: INHBA (activin A) binders on microarrays, primary screen, biochemical, small-molecule microarray, 635 nm fluorescence scan (AID 1107); details: small-molecule microarray binding, higher = more signal;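 further: mouse activin A protein probed at 4.33 µg/mL on printed slides; score merges bound-protein fluorescence near 667 nm with spot signal-to-noise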

Structure (SMILES)	composite z-score [1]	z-score [2]	z-score [3]	z-score [4]	composite z-score [5]	z-score [6]	composite z-score [7]	composite z-score [8]	composite z-score [9]	composite z-score [10]	composite z-score [11]	composite z-score [12]	composite z-score [13]	z-score [14]	composite z-score [15]	composite z-score [16]	composite z-score [17]	composite z-score [18]	composite z-score [19]	composite z-score [20]
CCCCC(CC)C(O)C1C=CC2C(=O)N(c3ccccc3)C(=O)C2N1Nc1ccc(C#N)cc1 (stereo not given)	1.54	0.491 (inactive)	0.221 (inactive)	1.85 (inactive)	3.14	0.0307 (inactive)	0.555	0.208	1.04	0.338	0.976	1.33	0.813	0.037 (inactive)	1.11	1.32	0.217	1.28	0.0492	0.783
NCCCCCNC(=O)[C@@H]1C[C@@H]2C(=O)N[C@@H](CCCCN)C(=O)N2[C@@H]1c1ccc(O)cc1	1.53	1.83 (inactive)	1.91 (inactive)	3.76 (inactive)	3.2	-0.0616 (inactive)	0.303	1.67	0.881	0.345	1.57	0.899	0.713	0.498 (inactive)	1.41	1.34	1.13	1.43	1.81	1.32
CC(C)C(CO)N1C(=O)[C@@H]2C3C(=O)OCCC/C=C\[C@H]3OC23C=CCN(Cn2nnc4ccccc42)C(=O)[C@@H]13 (stereo not given in full)	0.828	0.0005 (inactive)	-0.299 (inactive)	0.0668 (inactive)	3.72	0.167 (inactive)	-0.159	-0.421	0.144	-0.268	0.192	-0.0842	0.543	0.323 (inactive)	-0.727	-0.2	-0.636	-0.359	-1.13	0.223
O=C1C2C=CC(C(O)c3ccco3)N(Nc3ccccc3F)C2C(=O)N1c1ccccc1 (stereo not given)	-0.281	0.252 (inactive)	0.512 (inactive)	-0.119 (inactive)	2.46	-1.47 (inactive)	0.0686	-0.221	0.569	-0.0435	0.926	0.497	1.01	0.901 (inactive)	0.285	0.179	-0.14	0.338	0.326	0.75
[N-]=[N+]=Nc1ccccc1C[C@]1(C(=O)O)COC(c2ccc(OCCCO)cc2)=N1	-0.767	-0.458 (inactive)	-0.88 (inactive)	0.559 (inactive)	1.66	-0.408 (inactive)	-0.195	-0.476	-0.609	-0.0079	1.15	0.336	0.829	-1.08 (inactive)	-0.51	-1.1	-0.473	-0.543	-0.885	0.764
CC(C)=C1C(=O)C(c2ccccc2)=C2CN3C(=O)N(CCc4ccccc4)C(=O)[C@]3(Cc3ccc(C(F)(F)F)cc3)[C@H]21	-0.555	-0.117 (inactive)	1.38 (inactive)	0.812 (inactive)	2.45	-1.48 (inactive)	0.01	-1.08	0.245	-0.139	1.04	1.18	1.3	0.0205 (inactive)	-0.649	-0.0628	-1.22	0.13	-1.7	0.877
CCOC(=O)C[C@H]1[C@H](OC(=O)c2ccc(C(=O)c3ccccc3)cc2)[C@@H](NC(=O)C2CCCCC2)c2cc(OCCCO)ccc2N1C(=O)c1ccc2ccccc2n1	1.34	-0.882 (inactive)	0.708 (inactive)	0.276 (inactive)	2.01	1.25 (inactive)	-0.02	0.887	1.13	0.0213	0.698	-0.0699	-0.125	0.112 (inactive)	0.839	0.432	0.34	1.03	0.595	0.456
CCCCCCCCCC(O)C1C=CC2C(=O)N(c3ccccc3)C(=O)C2N1Nc1cc(OC)c(OC)c(OC)c1 (stereo not given)	0.619	1.13 (inactive)	0.441 (inactive)	-0.236 (inactive)	2.23	-3.91 (inactive)	-0.163	-0.344	0.631	-0.0978	1.04	-0.0249	0.662	-0.901 (inactive)	-0.4	-0.214	-0.381	-0.246	-1.12	0.655
CN(C)C(=O)[C@]1(Cc2ccccc2CN=[N+]=[N-])N=C(c2ccc(OCCCO)cc2)O[C@@H]1c1ccccc1	1.57	-0.545 (inactive)	-1.07 (inactive)	20.8 (active)	3.29	-0.915 (inactive)	-0.0352	0.104	0.439	0.0958	1.19	0.161	0.821	-1.45 (inactive)	0.647	0.497	-0.19	-0.202	-0.147	1.29
CC(C)C(CO)N1C(=O)[C@@H]2[C@H]3C(=O)OCC=C[C@H]3OC23C=CCN(c2ccc(Cl)cc2)C(=O)[C@@H]13 (stereo not given in full)	0.193	0.964 (inactive)	0.123 (inactive)	1.25 (inactive)	-0.0004	0.669 (inactive)	-0.246	-1.16	-0.271	-0.068	-1.14	-0.0517	-0.0455	0.121 (inactive)	-0.739	-0.889	-0.627	-0.93	-0.865	0.653
